How the values were obtained:
Experiment in all cases: DAPPL (digital affinity profiling via proximity ligation, sequencing); 10 mM Tris-HCl pH 7.5, 50 mM NaCl, 1 mM DTT, 4% glycerol, room temperature, 30 min; GST-TFs on glutathione beads, 16-mer random dsDNA library, 0.1% formaldehyde crosslink after washing; high values mean tight binding
FLI1 = target: T1, FLI1 (Homo sapiens, UniProt Q01543 1-452); settings: protein: recombinant; tags: N-terminal GST; dsDNA, one strand shown
T1 sequence: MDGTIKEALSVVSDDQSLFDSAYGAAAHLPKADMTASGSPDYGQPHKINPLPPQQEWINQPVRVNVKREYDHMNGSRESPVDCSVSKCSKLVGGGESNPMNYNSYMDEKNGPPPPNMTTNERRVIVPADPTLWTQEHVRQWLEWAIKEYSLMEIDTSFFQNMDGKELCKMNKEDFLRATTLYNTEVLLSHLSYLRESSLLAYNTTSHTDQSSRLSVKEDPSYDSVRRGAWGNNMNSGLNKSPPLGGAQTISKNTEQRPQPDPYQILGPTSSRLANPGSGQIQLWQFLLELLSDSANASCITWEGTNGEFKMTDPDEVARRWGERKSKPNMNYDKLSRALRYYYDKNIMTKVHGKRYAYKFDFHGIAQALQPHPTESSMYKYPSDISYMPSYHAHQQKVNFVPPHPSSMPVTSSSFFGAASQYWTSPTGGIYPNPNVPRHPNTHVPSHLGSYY
Outline: (§1)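 Human transcription factors fused to GST were expressed in yeast, captured on glutathione beads, given DNA barcodes and pooled with a GST-only negative control. Pools were incubated with 200 nmole of a 16-mer random double-stranded DNA library in Tris/NaCl/DTT/glycerol buffer at room temperature for 30 min. They were then washed, crosslinked with 0.1% formaldehyde, proximity-ligated (BsaI/T4 ligase, 1 h, 37 °C), PCR-amplified and sequenced on an Illumina NextSeq500. Binding signal is each 6-mer's read frequency for a factor divided by its frequency for the GST control.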

ELK1 = target: T2, ELK1 (Homo sapiens, UniProt P19419 1-428); settings: protein: recombinant; tags: N-terminal GST; dsDNA, one strand shown
T2 sequence: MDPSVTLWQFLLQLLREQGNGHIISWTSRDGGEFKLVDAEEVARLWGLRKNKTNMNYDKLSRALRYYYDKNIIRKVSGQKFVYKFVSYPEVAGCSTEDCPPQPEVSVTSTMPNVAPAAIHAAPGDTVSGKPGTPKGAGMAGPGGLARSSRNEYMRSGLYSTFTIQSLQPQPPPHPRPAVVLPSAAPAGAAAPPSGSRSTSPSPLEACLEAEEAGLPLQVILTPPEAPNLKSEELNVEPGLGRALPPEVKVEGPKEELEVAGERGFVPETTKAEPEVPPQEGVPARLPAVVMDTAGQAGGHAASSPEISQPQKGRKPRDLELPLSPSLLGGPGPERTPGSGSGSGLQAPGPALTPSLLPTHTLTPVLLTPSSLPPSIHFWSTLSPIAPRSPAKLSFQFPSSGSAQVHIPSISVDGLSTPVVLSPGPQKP
Outline: as §1

GABPA = target: T3, GABPA (Homo sapiens, UniProt Q06546 1-454); settings: protein: recombinant; tags: N-terminal GST; dsDNA, one strand shown
T3 sequence: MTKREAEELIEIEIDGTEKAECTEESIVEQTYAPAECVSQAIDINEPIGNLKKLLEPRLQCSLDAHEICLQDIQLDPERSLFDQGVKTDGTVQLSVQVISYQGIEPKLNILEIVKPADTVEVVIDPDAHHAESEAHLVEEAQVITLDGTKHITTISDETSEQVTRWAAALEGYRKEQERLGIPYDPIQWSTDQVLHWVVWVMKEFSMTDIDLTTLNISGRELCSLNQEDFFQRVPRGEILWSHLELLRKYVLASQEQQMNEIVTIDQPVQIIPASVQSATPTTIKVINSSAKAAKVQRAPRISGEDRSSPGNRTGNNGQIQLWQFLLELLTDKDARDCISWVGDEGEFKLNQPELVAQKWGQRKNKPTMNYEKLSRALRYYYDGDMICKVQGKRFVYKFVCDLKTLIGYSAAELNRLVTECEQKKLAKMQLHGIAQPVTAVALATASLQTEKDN
Outline: as §1

ERG = target: T4, ERG (Homo sapiens, UniProt P11308 1-479); settings: protein: recombinant; tags: N-terminal GST; dsDNA, one strand shown
T4 sequence: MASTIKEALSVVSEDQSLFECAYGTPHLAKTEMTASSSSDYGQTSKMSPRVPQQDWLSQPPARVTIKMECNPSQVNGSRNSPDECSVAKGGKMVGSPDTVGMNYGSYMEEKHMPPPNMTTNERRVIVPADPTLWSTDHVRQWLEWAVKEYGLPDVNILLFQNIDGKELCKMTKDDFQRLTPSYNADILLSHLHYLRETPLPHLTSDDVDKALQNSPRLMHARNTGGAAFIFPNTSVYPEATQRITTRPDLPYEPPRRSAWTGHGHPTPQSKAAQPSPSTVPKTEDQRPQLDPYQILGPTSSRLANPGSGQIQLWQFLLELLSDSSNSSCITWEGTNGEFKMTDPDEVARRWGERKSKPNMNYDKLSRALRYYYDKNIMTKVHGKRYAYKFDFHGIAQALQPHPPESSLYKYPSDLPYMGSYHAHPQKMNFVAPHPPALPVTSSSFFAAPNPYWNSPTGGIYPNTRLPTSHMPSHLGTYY
Outline: as §1

ELF1 = ELF1 (Homo sapiens, UniProt P32519 1-619); settings: protein: recombinant; tags: N-terminal GST; dsDNA, one strand shown
Outline: as §1

EHF = target: T5, EHF (Homo sapiens, UniProt Q9NZC4 1-300); settings: protein: recombinant; tags: N-terminal GST; dsDNA, one strand shown
T5 sequence: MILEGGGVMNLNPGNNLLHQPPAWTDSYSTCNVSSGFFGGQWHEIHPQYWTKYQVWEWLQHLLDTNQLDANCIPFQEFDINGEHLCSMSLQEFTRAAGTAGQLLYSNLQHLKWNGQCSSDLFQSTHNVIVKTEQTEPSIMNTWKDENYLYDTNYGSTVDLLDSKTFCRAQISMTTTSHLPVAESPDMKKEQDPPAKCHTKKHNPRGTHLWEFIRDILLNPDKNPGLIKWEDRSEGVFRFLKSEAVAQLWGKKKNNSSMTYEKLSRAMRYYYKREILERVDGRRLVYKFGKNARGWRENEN
Outline: as §1

SPI1 = SPI1 (Homo sapiens, UniProt P17947 1-270); settings: protein: recombinant; tags: N-terminal GST; dsDNA, one strand shown
Outline: as §1

SPIB = SPIB (Homo sapiens, UniProt Q01892 1-262); settings: protein: recombinant; tags: N-terminal GST; dsDNA, one strand shown
Outline: as §1

ELK3 = target: T6, ELK3 (Homo sapiens, UniProt P41970 1-407); settings: protein: recombinant; tags: N-terminal GST; dsDNA, one strand shown
T6 sequence: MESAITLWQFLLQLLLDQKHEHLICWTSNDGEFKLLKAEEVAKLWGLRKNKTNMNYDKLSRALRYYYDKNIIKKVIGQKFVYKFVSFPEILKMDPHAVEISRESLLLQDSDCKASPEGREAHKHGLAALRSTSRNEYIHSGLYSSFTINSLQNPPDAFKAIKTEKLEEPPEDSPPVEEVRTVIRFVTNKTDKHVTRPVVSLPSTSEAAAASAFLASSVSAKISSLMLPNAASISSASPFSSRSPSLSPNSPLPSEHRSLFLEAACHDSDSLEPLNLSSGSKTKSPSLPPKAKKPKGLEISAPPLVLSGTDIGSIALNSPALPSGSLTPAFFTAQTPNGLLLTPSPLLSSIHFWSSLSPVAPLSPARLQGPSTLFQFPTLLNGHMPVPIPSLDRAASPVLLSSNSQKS
Outline: as §1

FEV = target: T7, FEV (Homo sapiens, UniProt Q99581 1-238); settings: protein: recombinant; tags: N-terminal GST; dsDNA, one strand shown
T7 sequence: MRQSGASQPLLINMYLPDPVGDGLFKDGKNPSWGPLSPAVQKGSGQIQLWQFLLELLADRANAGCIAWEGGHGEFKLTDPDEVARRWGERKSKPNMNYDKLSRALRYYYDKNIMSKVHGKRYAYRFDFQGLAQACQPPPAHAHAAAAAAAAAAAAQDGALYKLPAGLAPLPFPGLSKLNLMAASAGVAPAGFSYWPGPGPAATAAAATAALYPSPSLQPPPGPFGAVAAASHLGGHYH
Outline: as §1

ETV5 = ETV5 (Homo sapiens, UniProt P41161 1-510); settings: protein: recombinant; tags: N-terminal GST; dsDNA, one strand shown
Outline: as §1

HSF1 = HSF1 (Homo sapiens, UniProt Q00613 1-529); settings: protein: recombinant; tags: N-terminal GST; chain copies: 3; dsDNA, one strand shown
Outline: as §1

SPIC = target: T8, SPIC (Homo sapiens, UniProt Q8N5J4 1-248); settings: protein: recombinant; tags: N-terminal GST; dsDNA, one strand shown
T8 sequence: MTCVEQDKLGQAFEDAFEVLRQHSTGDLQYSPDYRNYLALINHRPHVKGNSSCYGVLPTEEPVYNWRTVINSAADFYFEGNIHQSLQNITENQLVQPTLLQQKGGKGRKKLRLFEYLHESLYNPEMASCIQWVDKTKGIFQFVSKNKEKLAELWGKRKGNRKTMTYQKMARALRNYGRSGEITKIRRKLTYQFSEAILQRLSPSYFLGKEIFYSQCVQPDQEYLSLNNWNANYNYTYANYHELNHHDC
Outline: as §1

ELF4 = ELF4 (Homo sapiens, UniProt Q99607 1-663); settings: protein: recombinant; tags: N-terminal GST; dsDNA, one strand shown
Outline: as §1

ELK4 = target: T9, ELK4 (Homo sapiens, UniProt P28324-2 1-405); settings: protein: recombinant; tags: N-terminal GST; dsDNA, one strand shown
T9 sequence: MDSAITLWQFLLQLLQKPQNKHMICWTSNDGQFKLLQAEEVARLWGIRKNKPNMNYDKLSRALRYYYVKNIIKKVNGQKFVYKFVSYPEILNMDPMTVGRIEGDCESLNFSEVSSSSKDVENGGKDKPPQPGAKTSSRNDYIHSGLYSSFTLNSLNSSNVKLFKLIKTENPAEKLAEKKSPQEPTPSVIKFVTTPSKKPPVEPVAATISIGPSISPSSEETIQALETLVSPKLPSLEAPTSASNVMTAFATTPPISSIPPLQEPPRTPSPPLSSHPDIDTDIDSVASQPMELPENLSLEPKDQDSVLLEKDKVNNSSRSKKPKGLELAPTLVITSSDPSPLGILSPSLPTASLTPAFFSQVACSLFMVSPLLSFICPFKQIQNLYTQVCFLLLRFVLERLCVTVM
Outline: as §1

ETV2 = target: T10, ETV2 (Homo sapiens, UniProt O00321 1-342); settings: protein: recombinant; tags: N-terminal GST; dsDNA, one strand shown
T10 sequence: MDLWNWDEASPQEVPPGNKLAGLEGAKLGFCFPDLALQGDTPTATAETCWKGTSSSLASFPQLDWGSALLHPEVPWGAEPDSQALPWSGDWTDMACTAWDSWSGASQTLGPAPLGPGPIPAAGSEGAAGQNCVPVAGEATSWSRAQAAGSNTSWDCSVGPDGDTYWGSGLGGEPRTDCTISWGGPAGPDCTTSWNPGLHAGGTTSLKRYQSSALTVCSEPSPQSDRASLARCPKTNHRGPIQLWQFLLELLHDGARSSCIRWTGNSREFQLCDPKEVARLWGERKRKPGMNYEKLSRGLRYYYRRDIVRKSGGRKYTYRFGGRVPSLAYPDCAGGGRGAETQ
Outline: as §1

ELF3 = target: T11, ELF3 (Homo sapiens, UniProt P78545 1-371); settings: protein: recombinant; tags: N-terminal GST; dsDNA, one strand shown
T11 sequence: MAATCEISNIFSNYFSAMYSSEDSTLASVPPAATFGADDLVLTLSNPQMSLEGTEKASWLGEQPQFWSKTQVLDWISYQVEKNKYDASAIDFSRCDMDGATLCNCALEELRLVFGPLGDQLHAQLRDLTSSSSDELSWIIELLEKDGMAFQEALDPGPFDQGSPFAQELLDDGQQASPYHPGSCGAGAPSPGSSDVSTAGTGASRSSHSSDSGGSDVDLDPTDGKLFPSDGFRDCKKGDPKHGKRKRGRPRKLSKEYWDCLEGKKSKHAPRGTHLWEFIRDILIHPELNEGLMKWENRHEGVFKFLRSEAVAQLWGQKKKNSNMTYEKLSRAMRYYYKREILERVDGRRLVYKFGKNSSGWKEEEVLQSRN
Outline: as §1

CRX = CRX (Homo sapiens, UniProt O43186 1-299); settings: protein: recombinant; tags: N-terminal GST; dsDNA, one strand shown
Outline: as §1

ETV1 = ETV1 (Homo sapiens, UniProt P50549 1-477); settings: protein: recombinant; tags: N-terminal GST; dsDNA, one strand shown
Outline: as §1

SPIB, sequence (Q01892 whole entry): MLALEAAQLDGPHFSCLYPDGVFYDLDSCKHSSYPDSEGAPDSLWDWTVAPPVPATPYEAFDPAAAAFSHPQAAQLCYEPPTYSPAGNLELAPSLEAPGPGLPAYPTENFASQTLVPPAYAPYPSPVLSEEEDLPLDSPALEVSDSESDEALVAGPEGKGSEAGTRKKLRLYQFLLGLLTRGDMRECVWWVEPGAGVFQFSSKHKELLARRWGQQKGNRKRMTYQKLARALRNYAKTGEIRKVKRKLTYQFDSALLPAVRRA
ETV5, sequence (P41161 whole entry): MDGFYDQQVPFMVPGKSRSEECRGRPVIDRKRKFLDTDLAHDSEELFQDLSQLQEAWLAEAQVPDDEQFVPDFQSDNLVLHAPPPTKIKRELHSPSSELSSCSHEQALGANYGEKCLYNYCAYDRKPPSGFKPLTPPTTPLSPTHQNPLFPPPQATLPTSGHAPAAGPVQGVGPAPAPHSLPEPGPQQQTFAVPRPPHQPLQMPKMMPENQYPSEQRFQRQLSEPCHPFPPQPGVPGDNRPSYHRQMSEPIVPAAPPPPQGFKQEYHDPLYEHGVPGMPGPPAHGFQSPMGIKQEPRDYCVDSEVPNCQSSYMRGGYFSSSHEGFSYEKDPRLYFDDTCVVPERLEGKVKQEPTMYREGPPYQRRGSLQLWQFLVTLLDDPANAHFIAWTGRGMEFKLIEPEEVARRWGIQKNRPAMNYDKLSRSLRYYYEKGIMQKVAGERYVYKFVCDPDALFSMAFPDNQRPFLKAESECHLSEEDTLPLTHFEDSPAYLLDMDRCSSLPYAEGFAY
CRX, sequence (O43186 whole entry): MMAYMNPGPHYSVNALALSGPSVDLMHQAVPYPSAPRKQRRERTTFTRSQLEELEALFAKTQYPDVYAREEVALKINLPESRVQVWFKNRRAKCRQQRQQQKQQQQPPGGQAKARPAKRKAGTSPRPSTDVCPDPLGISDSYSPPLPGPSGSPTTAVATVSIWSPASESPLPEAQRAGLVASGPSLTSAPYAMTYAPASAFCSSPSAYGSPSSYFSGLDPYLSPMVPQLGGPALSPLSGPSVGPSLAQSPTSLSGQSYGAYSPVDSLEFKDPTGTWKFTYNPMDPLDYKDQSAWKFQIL
HSF1, sequence (Q00613 whole entry): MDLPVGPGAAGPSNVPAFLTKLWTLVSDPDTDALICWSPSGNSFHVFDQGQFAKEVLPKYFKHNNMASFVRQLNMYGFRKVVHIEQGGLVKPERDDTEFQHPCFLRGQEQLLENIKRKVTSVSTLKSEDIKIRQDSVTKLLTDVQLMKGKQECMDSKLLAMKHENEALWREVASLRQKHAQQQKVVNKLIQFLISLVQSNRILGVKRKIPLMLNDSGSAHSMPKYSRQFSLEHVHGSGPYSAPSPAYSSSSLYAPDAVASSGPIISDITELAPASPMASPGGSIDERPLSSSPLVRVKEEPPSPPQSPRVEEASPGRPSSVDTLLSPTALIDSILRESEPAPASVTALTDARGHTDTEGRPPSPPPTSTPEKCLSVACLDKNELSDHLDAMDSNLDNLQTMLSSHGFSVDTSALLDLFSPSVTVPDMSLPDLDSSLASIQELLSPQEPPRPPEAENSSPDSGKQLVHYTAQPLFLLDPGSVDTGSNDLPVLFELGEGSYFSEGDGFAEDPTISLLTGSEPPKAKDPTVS
ELF4, sequence (Q99607 whole entry): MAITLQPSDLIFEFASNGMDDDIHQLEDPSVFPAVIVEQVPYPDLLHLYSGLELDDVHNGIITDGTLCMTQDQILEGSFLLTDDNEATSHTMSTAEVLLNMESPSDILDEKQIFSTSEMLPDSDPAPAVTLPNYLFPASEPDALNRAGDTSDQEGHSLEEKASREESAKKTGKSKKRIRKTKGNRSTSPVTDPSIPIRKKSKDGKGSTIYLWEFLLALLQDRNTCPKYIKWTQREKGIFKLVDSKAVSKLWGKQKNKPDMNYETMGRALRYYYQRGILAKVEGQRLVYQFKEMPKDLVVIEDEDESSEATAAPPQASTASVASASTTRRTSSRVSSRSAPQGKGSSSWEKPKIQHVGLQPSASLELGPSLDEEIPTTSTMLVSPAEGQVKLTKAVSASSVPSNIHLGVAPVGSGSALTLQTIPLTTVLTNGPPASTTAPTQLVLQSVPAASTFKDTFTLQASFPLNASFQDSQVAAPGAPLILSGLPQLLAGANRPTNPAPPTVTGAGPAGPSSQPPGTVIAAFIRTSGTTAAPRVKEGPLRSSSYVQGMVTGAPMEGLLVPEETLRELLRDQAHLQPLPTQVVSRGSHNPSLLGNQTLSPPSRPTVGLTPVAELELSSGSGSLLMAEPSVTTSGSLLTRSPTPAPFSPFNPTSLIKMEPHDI
ETV1, sequence (P50549 whole entry): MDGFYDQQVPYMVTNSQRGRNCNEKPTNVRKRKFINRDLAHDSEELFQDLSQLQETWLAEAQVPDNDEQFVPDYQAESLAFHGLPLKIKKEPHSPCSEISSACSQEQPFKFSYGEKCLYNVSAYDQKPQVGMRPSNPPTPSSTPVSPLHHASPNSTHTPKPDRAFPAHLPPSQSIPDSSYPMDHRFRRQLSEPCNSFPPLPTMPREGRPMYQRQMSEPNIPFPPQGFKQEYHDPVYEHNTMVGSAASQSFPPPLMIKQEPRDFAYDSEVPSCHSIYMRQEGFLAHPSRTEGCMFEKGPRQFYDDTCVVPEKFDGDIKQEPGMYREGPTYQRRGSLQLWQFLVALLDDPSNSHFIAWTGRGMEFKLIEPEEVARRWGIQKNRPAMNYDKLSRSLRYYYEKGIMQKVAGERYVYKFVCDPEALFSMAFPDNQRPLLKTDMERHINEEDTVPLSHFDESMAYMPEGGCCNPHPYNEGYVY
ELF1, sequence (P32519 whole entry): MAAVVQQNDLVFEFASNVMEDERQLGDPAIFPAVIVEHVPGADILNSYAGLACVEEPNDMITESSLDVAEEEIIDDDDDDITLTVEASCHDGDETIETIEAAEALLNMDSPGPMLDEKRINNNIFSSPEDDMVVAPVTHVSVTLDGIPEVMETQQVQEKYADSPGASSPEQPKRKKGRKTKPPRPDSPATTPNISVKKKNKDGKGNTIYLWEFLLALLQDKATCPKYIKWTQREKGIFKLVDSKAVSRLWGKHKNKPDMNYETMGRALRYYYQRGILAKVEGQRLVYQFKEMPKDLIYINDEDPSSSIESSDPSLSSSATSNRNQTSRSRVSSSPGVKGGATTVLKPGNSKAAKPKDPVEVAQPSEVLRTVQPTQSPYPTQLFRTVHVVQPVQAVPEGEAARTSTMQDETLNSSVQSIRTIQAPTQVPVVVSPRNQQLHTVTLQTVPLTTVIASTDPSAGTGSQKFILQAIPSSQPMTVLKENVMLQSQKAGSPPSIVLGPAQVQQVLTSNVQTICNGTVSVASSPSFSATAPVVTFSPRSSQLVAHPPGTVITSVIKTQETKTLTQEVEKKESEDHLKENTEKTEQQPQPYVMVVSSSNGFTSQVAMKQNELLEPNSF

ATTCAT
binding signal (FLI1): 1.28 fold enrichment (6-mer frequency, TF over GST control) | binding signal (ELK1): 1.12 fold enrichment (6-mer frequency, TF over GST control) | binding signal (GABPA): 1.14 fold enrichment (6-mer frequency, TF over GST control) | binding signal (ERG): 1.16 fold enrichment (6-mer frequency, TF over GST control) | binding signal (ELF1): 1.16 fold enrichment (6-mer frequency, TF over GST control) | binding signal (EHF): 1.12 fold enrichment (6-mer frequency, TF over GST control) | binding signal (SPI1): 1.15 fold enrichment (6-mer frequency, TF over GST control) | binding signal (SPIB): 1.21 fold enrichment (6-mer frequency, TF over GST control) | binding signal (ELK3): 1.19 fold enrichment (6-mer frequency, TF over GST control) | binding signal (FEV): 1.11 fold enrichment (6-mer frequency, TF over GST control) | binding signal (ETV5): 1.21 fold enrichment (6-mer frequency, TF over GST control) | binding signal (HSF1): 1.12 fold enrichment (6-mer frequency, TF over GST control) | binding signal (SPIC): 1.24 fold enrichment (6-mer frequency, TF over GST control) | binding signal (ELF4): 1.17 fold enrichment (6-mer frequency, TF over GST control) | binding signal (ELK4): 1.18 fold enrichment (6-mer frequency, TF over GST control) | binding signal (ETV2): 1.15 fold enrichment (6-mer frequency, TF over GST control) | binding signal (ELF3): 1.22 fold enrichment (6-mer frequency, TF over GST control) | binding signal (CRX): 1.16 fold enrichment (6-mer frequency, TF over GST control) | binding signal (ETV1): 1.18 fold enrichment (6-mer frequency, TF over GST control)

From article PMC7862700, “An all-to-all approach to the identification of sequence-specific readers for epigenetic DNA modifications on cytosine”
